# Reference: PubChem BioAssay (NCATS)
# A number with no mark means an inactive call. Results filed as inconclusive are left out. Where a call stands in place of a potency, no number is given. The source made the active and inactive calls. Calls come from the whole dose curve; as a rule, active = well fitted curve in the direction sought with a large enough effect; inconclusive = small, poorly fitted or top-dose-only effect, or another doubt; inactive = no such curve, though single readings can be large; an effect the other way counts as inactive or inconclusive.
# Key:
# [1] = target: Glutathione peroxidase 1 (Homo sapiens) (UniProt P07203); assay: Primary qHTS Assay for Inhibitors of Recombinant Selenoprotein Glutathione Peroxidase 1 (GPX1) (AID 1845191); note: nearly all actives have a fitted effect of over 65% in size
# Glutathione peroxidase 1 (Homo sapiens), sequence (P07203 whole entry, looked up): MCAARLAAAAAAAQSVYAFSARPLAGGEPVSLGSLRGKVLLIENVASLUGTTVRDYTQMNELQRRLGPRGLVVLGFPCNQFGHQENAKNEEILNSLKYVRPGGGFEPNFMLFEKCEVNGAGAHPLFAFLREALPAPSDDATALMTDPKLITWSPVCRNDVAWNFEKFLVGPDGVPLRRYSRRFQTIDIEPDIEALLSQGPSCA
# In short: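 GPX1 10 nM, GR 100 nM, GSH 1 mM, NADPH 0.5 mM, CHP 0.5 mM (final). 30-min cpd preincubation, RT. Ex340/Em450 read t=0, t=15 min.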
# [2] = target: Phospholipid hydroperoxide glutathione peroxidase GPX4 (Homo sapiens) (UniProt P36969); assay: Primary qHTS Assay for Inhibitors of Recombinant Selenoprotein Glutathione Peroxidase 4 (GPX4) (AID 1845192); note: nearly all actives have a fitted effect of over 65% in size; note: potency is the fitted concentration of half-maximal effect; for activity change, negative = inhibition: series mostly up to about 50 µM
# Phospholipid hydroperoxide glutathione peroxidase GPX4 (Homo sapiens), sequence (P36969 whole entry, looked up): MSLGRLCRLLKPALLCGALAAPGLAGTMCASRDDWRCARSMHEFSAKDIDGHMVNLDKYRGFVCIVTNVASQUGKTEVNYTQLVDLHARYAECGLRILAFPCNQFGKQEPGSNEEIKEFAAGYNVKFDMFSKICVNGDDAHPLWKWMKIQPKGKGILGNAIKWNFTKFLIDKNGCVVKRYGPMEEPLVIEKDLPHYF
# In short: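 qHTS, GR-coupled: GPX4 200 nM + cpd 30 min RT → GSH 1 mM, NADPH 0.5 mM, GR 100 nM → CHP 0.5 mM start; fluor 340/450 at t0 and t15 min; no-enzyme wells as control.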
# [3] = target: Luciferin 4-monooxygenase (Photinus pyralis) (UniProt P08659); assay: Primary firefly luciferase (FLuc) qHTS assay for identification of artifact compounds. (AID 1845220); note: nearly all actives have a fitted effect of over 60% in size; for activity change, negative = inhibition: series mostly up to about 54 µM
# In short: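 Reaction readout was CCD-imaged luminescence, taken 5 min after adding 10 nM purified firefly enzyme to compound-treated wells holding 10 uM luciferin and ATP in pH 7.6 buffer.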
# [4] = Primary fluorescence-based thiol-reactive (MSTI) qHTS assay for identification of artifact compounds. (AID 1845221); note: nearly all actives have a fitted effect of over 65% in size; note: potency is the fitted concentration of half-maximal effect
# In short: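 Probe: MSTI 4 uM, PBS pH 7.4, 2% DMSO. Incubation 1 h, RT, light-protected. Readout fluorescence 525/598 nm.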
# [5] = test system: Nanoluciferase (engineered Oplophorus gracilirostris luciferase); assay: Primary Nanoluciferase (NLuc) qHTS assay for identification of artifact compounds. (AID 1845222);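 note: NLuc secreted into diluted conditioned medium of S16 cells; series mostly up to about 54 µM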
# In short: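 Concentration-response data were obtained by luminescence after 5 min with Nano-Glo substrate at 1:100. The enzyme was diluted S16 NLuc-expressing cell medium, preincubated with compound for 15 min at RT. Curves were fitted with a 4-parameter Hill model.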
smiles,measurement,setting,value
Nc1c(CC(=O)O)cccc1C(=O)c1ccccc1,Potency,[1],inactive
same,Potency,[2],inactive
CNc1cccc(CCOc2ccc3c(c2)CN(CC(F)(F)F)C(=O)[C@H](CC(=O)O)C3)n1,Potency,[1],inactive
same,Potency,[2],inactive
same,Potency,[3],inactive
same,Potency,[4],inactive
same,Potency,[5],inactive
CCCCCCCCCCCCCCCCCC(=O)[O][Al],"activity, negative = inhibition",[1],-27.3% [at 4.49 µM]
same,"activity change, negative = inhibition",[2],-12.8% [at 4.52 µM]
CCOC(=O)[C@H](CCc1ccccc1)N[C@H]1CCCN2CCC[C@@H](C(=O)O)N2C1=O,Potency,[1],inactive
same,Potency,[2],inactive
O=P(O)(O)C(Sc1ccc(Cl)cc1)P(=O)(O)O,"activity, negative = inhibition",[1],3.51% [at 0.4 µM]
same,outcome,[2],inactive [at 0.409 µM]
C=C1C(OC2OC(CO)C(O)C(O)C2O)CC2C(C)(C)C(O)CCC2(C)C1CC/C(C)=C\COC(=O)CC(=O)O (centres undefined),Potency,[1],inactive
same,Potency,[2],inactive
same,Potency,[3],inactive
same,Potency,[4],inactive
same,Potency,[5],inactive
O=C(Cc1cccc(OC(F)(F)F)c1)Nc1ccc(CCCCc2nnc(NC(=O)Cc3ccccn3)s2)nn1,Potency,[1],inactive
same,Potency,[2],inactive
CC(C(=O)O)c1ccc(C2CCCCC2)c2ccccc12 (centres undefined),Potency,[1],inactive
same,Potency,[2],15.8 µM (active)
CN[C@@H]1CCc2[nH]c3ccc(C(N)=O)cc3c2C1,Potency,[1],inactive
same,Potency,[2],inactive
O=C(OCCO)c1ccccc1O,Potency,[1],inactive
same,Potency,[2],inactive
Cc1cccc(C)c1N(CCCc1cccnc1)C(=O)C(C)N (centres undefined),Potency,[1],inactive
same,Potency,[2],inactive
FC(F)(F)c1ccc(CNc2ccc(Cc3c[nH]c4ncc(Cl)cc34)cn2)cn1,Potency,[1],inactive
same,Potency,[2],inactive
CC1(C)CCCC2(C)C1C(=O)C=C(C(=O)O)C2(O)C(=O)O (centres undefined),Potency,[1],inactive
same,Potency,[2],inactive
same,Potency,[3],inactive
same,Potency,[4],9.47 µM (active)
same,Potency,[5],inactive
COc1ccc(CNCC(O)COc2ccc3[nH]c(=O)ccc3c2)cc1OC (centres undefined),Potency,[1],inactive
same,Potency,[2],inactive
Cc1[nH]c(/C=C2\C(=O)Nc3ccc(S(=O)(=O)N(C)c4cccc(Cl)c4)cc32)c(C)c1C(=O)N1CCN(C)CC1,Potency,[1],inactive
same,Potency,[2],inactive
same,Potency,[3],inactive
Cc1cnn(-c2ccccc2)c1NC(=O)COCc1ccccc1,Potency,[1],inactive
same,Potency,[2],inactive
same,Potency,[3],inactive
same,Potency,[4],inactive
same,Potency,[5],inactive
O=C(NC[C@H]1CN(c2ccc(N3CCOCC3=O)cc2)C(=O)O1)c1ccc(Cl)s1,Potency,[1],inactive
same,Potency,[2],inactive
same,Potency,[3],inactive
same,Potency,[4],inactive
same,Potency,[5],inactive
CC(=O)O[C@@H]1CC2C(C)(C)C(=O)C=C[C@]2(C)C2CC[C@@]3(C)[C@H](c4ccoc4)OC(=O)[C@H]4O[C@]43[C@@]21C (some centres undefined),Potency,[1],inactive
same,Potency,[2],inactive
same,Potency,[3],inactive
same,Potency,[4],inactive
same,Potency,[5],inactive
CC(=O)O[C@@H]1CC[C@@]2(C)[C@H](CC[C@@H]3[C@@H]2C[C@H](OC(C)=O)[C@]2(C)[C@@H](C(C)=O)CC[C@@H]32)C1,Potency,[1],inactive
same,Potency,[2],inactive
same,Potency,[3],inactive
same,Potency,[4],inactive
same,Potency,[5],inactive
Cc1nc(NC(=O)N2CCC[C@H]2C(N)=O)sc1-c1ccnc(C(C)(C)C(F)(F)F)c1,Potency,[1],inactive
same,Potency,[2],inactive
same,Potency,[3],inactive
same,Potency,[4],inactive
same,Potency,[5],inactive
Cc1cc(NC(=O)c2cccc(NC(=O)/C=C/CN(C)C)c2)ccc1Nc1nccc(-c2cccnc2)n1,Potency,[1],inactive
same,Potency,[2],inactive
same,Potency,[3],inactive
same,Potency,[4],inactive
C=C(C)C1CC(O)C(C)C12CC(O)C1(C)OC1C2O (centres undefined),Potency,[1],inactive
same,Potency,[2],inactive
same,Potency,[3],inactive
same,Potency,[4],inactive
same,Potency,[5],inactive
COc1ccc(Cl)c(Nc2ncnc3cc(OCC4CCN(C)CC4)c(OC)cc23)c1,Potency,[1],inactive
same,Potency,[2],inactive
same,Potency,[3],inactive
same,Potency,[4],inactive
same,Potency,[5],inactive
CN1CCN(c2ccc(OC(F)(F)F)c(Nc3ncc4c(n3)-c3c(c(C(N)=O)nn3CCO)CC4)c2)CC1,Potency,[1],inactive
same,Potency,[2],inactive
same,Potency,[3],inactive
same,Potency,[4],inactive
same,Potency,[5],inactive
CCOC(=O)N1CCC(N2CCC[C@@H](NC(=O)c3ccccc3C)C2)CC1,Potency,[1],inactive
same,Potency,[2],inactive
same,Potency,[3],inactive
same,Potency,[4],inactive
same,Potency,[5],inactive
